From PubChem BioAssay (EPA / NIEHS) come the findings set out here.

The nature of experiment [1]: ATG_ERE_CIS: Attagene CIS-FACTORIAL HepG2 Assay for Estrogen Response Element (ERE) (AID 2282940; active = hit-call score of the fitted dose curve at least 0.9, where 1 is the maximum; inactive = score below 0.9). As to conditions: HepG2 ERE cis-reporter, Attagene RNA transcript; actives raise or lower the signal. The method, boiled down:
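Transient MRTU transfection of human HepG2; cis-element promoters; 24 h dosing; total RNA → RT (oligo dT) → PCR → 6-FAM primer extension → HpaI digest → CE fluorescence. Bidirectional fit, DMSO baseline.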

A short description of experiment [2]: ATG_PPRE_CIS: Attagene CIS-FACTORIAL HepG2 Assay for human Peroxisome Proliferator-activated Response Element (PPRE) (AID 2282958; active = hit-call score of the fitted dose curve at least 0.9, where 1 is the maximum; inactive = score below 0.9). As to conditions: HepG2 PPRE cis-element reporter, Attagene transcription factor profiling; actives raise or lower the signal. In a few lines: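 PPRE activity in HepG2: transient cis-reporter transfection, 24 h compound incubation, reporter mRNA by RT-PCR and CE fluorescence; gain/loss fitted against DMSO.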

Experiment [3] concerns the target Steroid hormone receptor ERR1 (Homo sapiens) (UniProt P11474). The experiment is described as follows: ATG_ERRa_TRANS: Attagene TRANS-FACTORIAL HepG2 Assay for human Estrogen-Related Receptor alpha (ERRa) (AID 2282971). As to conditions: HepG2 Attagene TRANS reporter, ERRa transactivation. In a few lines: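 Reporter transcript induction was quantified by RT-PCR and capillary electrophoresis of FAM-labelled, HpaI-cut products after 24 h treatment of HepG2 cells carrying transiently transfected GAL4-UAS reporter units and an exogenous ERRa-Gal4 fusion; activity scored as increase over DMSO.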

The target of experiment [4] is Estrogen-related receptor gamma (Homo sapiens) (UniProt P62508). The experiment is described as follows: ATG_ERRg_TRANS: Attagene TRANS-FACTORIAL HepG2 Assay for human Estrogen-Related Receptor gamma (ERRg) (AID 2282977).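 Note: hits increase reporter signal over DMSO so potencies reflect activators.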 As to conditions: HepG2 Attagene TRANS reporter, ERRg transactivation. In a few lines: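 Readout: fluorescent reporter-mRNA fragments resolved by capillary electrophoresis after RT-PCR and HpaI cut. Cells: transiently transfected HepG2 carrying GAL4-UAS reporters driven by exogenous NR-Gal4 chimeras, dosed 24 h. Activity fitted upward relative to DMSO baseline.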

The target of experiment [5] is Peroxisome proliferator-activated receptor gamma (Homo sapiens) (UniProt P37231). Briefly: ATG_PPARg_TRANS: Attagene TRANS-FACTORIAL HepG2 Assay for human Peroxisome Proliferator-activated Receptor-gamma (PPARg) (AID 2283007). The method, boiled down:
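Twenty-four hours after chemical dosing of transiently transfected HepG2 cells, isolated RNA was converted to cDNA, reporter sequences amplified and 6-FAM-labelled, then HpaI-digested and analysed by capillary electrophoresis. Signal increase against DMSO was fitted.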

Experiment [6] concerns the target human RAR-related Orphan Receptor gamma (RORg), RORC (gene 6097) (UniProt P51449). Briefly: ATG_RORg_TRANS: Attagene TRANS-FACTORIAL HepG2 Assay for human RAR-related Orphan Receptor gamma (RORg) (AID 2283011). The method, boiled down:
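First, HepG2 liver cells were transfected with GAL4-UAS-driven reporter constructs and the RORg-Gal4 fusion. Next, they were treated with chemical for 24 h. Finally, reporter mRNA was quantified by RT-PCR and capillary electrophoresis, with upward activity fitted against DMSO.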

For experiment [7], the target named is Estrogen receptor beta (Homo sapiens) (UniProt Q92731). The experiment is described as follows: OT_ER_ERbERb_0480: Odyssey Thera (OT) 8-hour HEK293T Protein-Complementation Assay for Estrogen Receptor-beta/-beta Homodimer (AID 2283357).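 Note: active means signal gain over DMSO baseline.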 In a few lines:
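ER-beta LBD homodimer PCA stably expressed in HEK293T; 8 h compound exposure, then formaldehyde fixation and Draq5 staining. Gain in nuclear/cytoplasmic fluorescence intensity versus DMSO vehicle, read on laser scanning cytometer.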

Experiment [8] has the same target. The experiment is described as follows: OT_ER_ERbERb_1440: Odyssey Thera (OT) 24-hour HEK293T Protein-Complementation Assay for Estrogen Receptor-beta/-beta Homodimer (AID 2283380).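 Note: scored as signal increase over DMSO baseline for both agonists and antagonists.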 The method, boiled down:
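Fluorescence increase, nuclear for agonists or whole-cell for antagonists, relative to DMSO vehicle, quantified by laser scanning cytometer after fixation and Draq5 staining. Readout from 24 h treatment of HEK293T cells carrying complementation-paired ER beta LBD (aa 310-547).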

In experiment [9] the target is Retinoic acid receptor RXR-alpha (Homo sapiens) (UniProt P19793). Briefly: OT_NURR1_NURR1RXRa_0480: Odyssey Thera (OT) 8-hour HEK293T Protein Complementation Assay for Nurr1/retinoid X receptor (RXR) (AID 2283385). In a few lines: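 Read-out: fluorescence from protein-fragment complementation between Nurr1 and RXRα in human HEK293T cells, 8 h after dosing. DMSO served as negative control; increased signal counted as activity.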

For experiment [10] the target is unchanged. The experiment is described as follows: OT_NURR1_NURR1RXRa_1440: Odyssey Thera (OT) 24-hour HEK293T Protein Complementation Assay for Nurr1/retinoid X receptor (RXR) (AID 2283386). The method, boiled down: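 Fluorescence PCA read-out; HEK293T; 24 h post-dose; bait/prey fused to reporter fragments; gain-of-signal fit vs DMSO negative control.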
The target in experiment [11] is Peroxisome proliferator-activated receptor gamma (Homo sapiens) (UniProt P37231). Briefly: OT_PPARg_PPARgSRC1_0480: Odyssey Thera (OT) 8-hour Protein-Complementation Assay for Peroxisome Proliferator-activated Receptor Gamma / SRC-1 Co-activator (AID 2283387).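 Note: nuclear to cytoplasmic split Venus YFP fluorescence ratio reporting PPARg SRC-1 interaction.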 In a few lines: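 Split-YFP (IFP1/IFP2) PPARg/SRC-1 reporter, HEK293T, 37 °C, 5% CO2; 8 h compound; formaldehyde fix + Draq5; high-content imaging, N/C ratio, ≥350 cells/image, positive direction vs DMSO.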

The nature of experiment [12]: ACEA_AR_agonist_AUC_viability: ACEA Biosciences xCELLigence Real-Time Cell Analysis on Androgen Receptor Agonism for Viability (AID 2283775). The method, boiled down: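 Viability endpoint from xCELLigence impedance in 22Rv1 prostate cells at 80 h. Eight-point series, 100 uM maximum final.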
Experiment [13] can be described thus: ACEA_AR_antagonist_AUC_viability: ACEA Biosciences xCELLigence Real-Time Cell Analysis on Androgen Receptor Antagonism for Viability (AID 2283776).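 Note: 22Rv1 human prostate cancer cells growing on impedance electrode plates; area under impedance growth curve at 80 h after dosing as viability; hits lower the growth signal relative to DMSO meaning cytotoxicity.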 The method, boiled down:
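Viability endpoint from label-free cell-index monitoring: 22Rv1 cultures treated with an eight-point 1:4 dilution series starting at 100 uM final, AUC at 80 h fitted against DMSO.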

Experiment [14] is described as follows: CCTE_Shafer_MEA_acute_AB: CCTE's Alamar Blue Assay for Cytotoxicity in the Neural Acute Assay, Shafer Lab (AID 2284069).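 Note: active compounds lower the viability signal compared with DMSO wells.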 In a few lines: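 Cytotoxicity endpoint for acute MEA exposures of primary rat cortical neurons on day 13 or 15. Resazurin reduction is read fluorescently at 544/590 nm, with DMSO as the negative-control baseline.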
For orientation: Alamar Blue is a resazurin reagent that responds to reducing activity.

Experiment [15] concerns the target Bile acid receptor (Homo sapiens) (UniProt Q96RI1). The experiment is described as follows: ATG_IR1_CIS: Attagene CIS-FACTORIAL HepG2 Assay for human Nuclear Receptor Subfamily 1 Group H Member 4 (NR1H4), IR1 submotif (AID 2282946; active = hit-call score of the fitted dose curve at least 0.9, where 1 is the maximum; inactive = score below 0.9). As to conditions: IR1 reporter transcription, actives raise or lower the signal. The method, boiled down: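 HepG2 cells transiently transfected with multiplexed cis-element reporter units read endogenous transcription factor activity. After 24 h compound exposure, reporter mRNA was quantified by RT-PCR, fluorescent labelling, HpaI digestion and capillary electrophoresis; bidirectional fitting versus DMSO baseline.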

For experiment [16] the target is unchanged. Briefly: ATG_FXR_TRANS: Attagene TRANS-FACTORIAL HepG2 Assay for Farnesoid X Receptor (FXR) (AID 2282979).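 Note: hits raise reporter mRNA above DMSO so AC50 marks FXR activation.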 The following applies: HepG2 Attagene TRANS FXR-GAL4 reporter transcription. In a few lines: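 Transient transfection of HepG2 with multiplexed GAL4-UAS reporter units; exogenous FXR-GAL4 chimera. Dose 24 h → TriZol RNA → oligo(dT) RT → PCR, 6-FAM primer extension, HpaI cut → CE. Gain vs DMSO.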

A short description of experiment [17]: CCTE_Deisenroth_AIME_384WELL_CTox_Active: Cytotoxicity Assessment (CTOX) in CCTE's 384-well Estrogen Receptor Transactivation Assay with AIME metabolic competence (metabolism positive), Deisenroth Lab (AID 2284037).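 Note: chemicals first conditioned 2 h by alginate-bound induced rat liver S9 before cells; activity means signal loss indicating cell death.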 In a few lines: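 Cytotoxicity in VM7Luc4E2 breast cells, 24 hour, measured as protease-substrate fluorescence loss, after 2-hour metabolic conditioning with induced rat hepatic S9 in alginate microspheres. Concentrations 0.002 - 200 uM, 10 points, bidirectional fitting.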

Experiment [18] can be described thus: CCTE_Deisenroth_AIME_384WELL_CTox_Inactive: Cytotoxicity Assessment (CTOX) in CCTE's 384-well Estrogen Receptor Transactivation Assay without AIME metabolic competence (metabolism negative), Deisenroth Lab (AID 2284039).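 Note: cell viability via live-cell protease substrate cleaved to fluorescent probe; cells exposed 24 h to medium preincubated 2 h with alginate-water beads without S9; loss of fluorescence signal means loss of viability.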 The method, boiled down: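 Fluorescence from a live-cell protease substrate, read after 24 h in VM7Luc4E2 cells, indicated viability. Test medium came from a 2 h AIME step without hepatic S9 (alginate-water microspheres); concentrations spanned 0.002 - 200 uM, single technical replicate per run.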

Read-out in experiment [19]: Interleukin 6 (IL6), IL6 (gene 3569)
The experiment is described as follows: BSK_BT_xIL6: BioMAP Diversity Plus: BT Assay for Interleukin 6 (IL6) Biomarker Activity (AID 2284228; active = hit-call score of the fitted dose curve at least 0.9, where 1 is the maximum; inactive = score below 0.9). As to conditions: primary human B cells with PBMC. In a few lines:
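B cells and peripheral blood mononuclear cells (human primary co-culture) were dosed with chemical, and after 24 h IL-6 released into the medium was measured by Luminex xMAP. Responses were analysed as gain of signal over DMSO control.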

Experiment [20] deals with Oxysterols receptor LXR-beta (Homo sapiens) (UniProt P55055). Briefly: ATG_LXRb_TRANS: Attagene TRANS-FACTORIAL HepG2 Assay for human Liver X Receptor beta (LXRb) (AID 2282981). The following applies: HepG2 Attagene TRANS GAL4-LXRb reporter, mRNA. In a few lines:
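After 24 h of chemical treatment, transfected HepG2 cells yield total RNA; reporter cDNA is PCR-amplified, FAM-labelled, HpaI-cut and run on capillary electrophoresis. Signal reflects chimeric LXRb-Gal4 activity on GAL4-UAS reporters.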

Results filed as inconclusive are left out. Where a structure was tested more than once in an assay, its records may differ in their call. Active and inactive are the calls of the source. Rule for the calls, unless noted: active = hit-call score of the fitted dose curve at least 0.9, where 1 is the maximum; inconclusive = response in the unintended direction; inactive = score below 0.9.

The term AC50 denotes the midpoint of the concentration-response curve, whichever way the signal moves.

Sequence of human RAR-related Orphan Receptor gamma (RORg), RORC (gene 6097) (P51449 whole entry, looked up, the tested form may be a part): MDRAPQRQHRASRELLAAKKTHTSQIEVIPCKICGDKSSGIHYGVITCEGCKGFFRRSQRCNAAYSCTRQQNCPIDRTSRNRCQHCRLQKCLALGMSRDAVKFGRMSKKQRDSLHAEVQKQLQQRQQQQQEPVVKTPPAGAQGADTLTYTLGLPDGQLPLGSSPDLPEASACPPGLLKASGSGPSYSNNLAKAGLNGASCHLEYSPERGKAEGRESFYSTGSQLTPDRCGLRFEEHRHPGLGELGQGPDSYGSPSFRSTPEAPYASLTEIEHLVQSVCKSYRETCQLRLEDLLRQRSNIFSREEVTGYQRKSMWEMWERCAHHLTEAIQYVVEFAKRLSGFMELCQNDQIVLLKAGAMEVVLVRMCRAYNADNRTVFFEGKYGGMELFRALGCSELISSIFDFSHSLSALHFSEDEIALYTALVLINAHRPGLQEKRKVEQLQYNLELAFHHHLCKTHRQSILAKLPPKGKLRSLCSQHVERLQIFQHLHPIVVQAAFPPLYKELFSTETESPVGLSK
Sequence of Estrogen-related receptor gamma (Homo sapiens) (P62508 whole entry, looked up, the tested form may be a part): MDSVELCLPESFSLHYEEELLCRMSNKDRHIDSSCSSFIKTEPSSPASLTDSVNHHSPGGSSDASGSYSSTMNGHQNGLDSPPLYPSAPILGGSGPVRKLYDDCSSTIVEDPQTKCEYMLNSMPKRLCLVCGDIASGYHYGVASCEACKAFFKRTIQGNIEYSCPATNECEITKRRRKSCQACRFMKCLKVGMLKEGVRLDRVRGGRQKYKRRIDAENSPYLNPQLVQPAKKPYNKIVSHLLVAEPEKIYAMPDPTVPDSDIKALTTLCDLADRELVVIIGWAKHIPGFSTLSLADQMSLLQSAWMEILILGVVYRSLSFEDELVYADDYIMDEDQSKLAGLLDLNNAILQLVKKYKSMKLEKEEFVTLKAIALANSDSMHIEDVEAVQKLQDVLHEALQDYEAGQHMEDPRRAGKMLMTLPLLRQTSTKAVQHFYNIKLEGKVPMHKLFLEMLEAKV
Sequence of Bile acid receptor (Homo sapiens) (Q96RI1 whole entry, looked up): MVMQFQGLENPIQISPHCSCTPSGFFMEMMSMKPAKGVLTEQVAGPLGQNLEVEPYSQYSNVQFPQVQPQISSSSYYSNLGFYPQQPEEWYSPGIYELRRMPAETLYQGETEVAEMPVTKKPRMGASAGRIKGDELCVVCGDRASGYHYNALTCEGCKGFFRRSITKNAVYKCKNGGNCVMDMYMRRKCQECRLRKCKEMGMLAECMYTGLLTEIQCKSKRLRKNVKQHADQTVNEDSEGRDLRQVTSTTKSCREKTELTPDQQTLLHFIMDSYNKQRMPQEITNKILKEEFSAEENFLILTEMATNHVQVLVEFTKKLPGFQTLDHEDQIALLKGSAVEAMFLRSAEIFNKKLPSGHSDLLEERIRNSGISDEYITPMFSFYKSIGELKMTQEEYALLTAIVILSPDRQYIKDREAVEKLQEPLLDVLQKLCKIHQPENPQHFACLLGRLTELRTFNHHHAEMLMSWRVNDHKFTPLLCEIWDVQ
Sequence of Estrogen receptor beta (Homo sapiens) (Q92731 whole entry, looked up, the tested form may be a part): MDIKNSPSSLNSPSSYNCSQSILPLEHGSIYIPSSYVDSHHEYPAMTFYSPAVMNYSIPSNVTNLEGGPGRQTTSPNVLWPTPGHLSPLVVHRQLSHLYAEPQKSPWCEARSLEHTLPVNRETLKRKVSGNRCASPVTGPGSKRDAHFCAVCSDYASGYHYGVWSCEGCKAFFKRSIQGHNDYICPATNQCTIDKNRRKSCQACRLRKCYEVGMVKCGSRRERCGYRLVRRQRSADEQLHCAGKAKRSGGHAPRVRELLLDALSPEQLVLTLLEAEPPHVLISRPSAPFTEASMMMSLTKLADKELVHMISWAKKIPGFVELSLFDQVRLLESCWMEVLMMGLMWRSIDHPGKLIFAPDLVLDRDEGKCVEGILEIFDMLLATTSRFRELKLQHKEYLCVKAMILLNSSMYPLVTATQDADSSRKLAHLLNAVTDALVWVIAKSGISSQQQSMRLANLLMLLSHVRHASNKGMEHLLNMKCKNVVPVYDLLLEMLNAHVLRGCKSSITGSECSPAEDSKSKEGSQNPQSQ
Sequence of Retinoic acid receptor RXR-alpha (Homo sapiens) (P19793 whole entry, looked up, the tested form may be a part): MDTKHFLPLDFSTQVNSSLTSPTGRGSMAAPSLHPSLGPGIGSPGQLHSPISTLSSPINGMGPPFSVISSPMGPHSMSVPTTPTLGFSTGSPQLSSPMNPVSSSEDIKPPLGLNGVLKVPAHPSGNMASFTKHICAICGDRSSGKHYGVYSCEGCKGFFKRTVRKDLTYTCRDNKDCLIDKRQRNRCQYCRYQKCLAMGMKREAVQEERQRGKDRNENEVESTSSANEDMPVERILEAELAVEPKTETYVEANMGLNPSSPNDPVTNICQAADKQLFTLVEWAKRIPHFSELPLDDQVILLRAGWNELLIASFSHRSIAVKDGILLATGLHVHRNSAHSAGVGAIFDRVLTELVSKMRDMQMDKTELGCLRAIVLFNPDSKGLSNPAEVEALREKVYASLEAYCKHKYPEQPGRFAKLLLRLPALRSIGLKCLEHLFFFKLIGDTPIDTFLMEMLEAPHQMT
Sequence of Peroxisome proliferator-activated receptor gamma (Homo sapiens) (P37231 whole entry, looked up): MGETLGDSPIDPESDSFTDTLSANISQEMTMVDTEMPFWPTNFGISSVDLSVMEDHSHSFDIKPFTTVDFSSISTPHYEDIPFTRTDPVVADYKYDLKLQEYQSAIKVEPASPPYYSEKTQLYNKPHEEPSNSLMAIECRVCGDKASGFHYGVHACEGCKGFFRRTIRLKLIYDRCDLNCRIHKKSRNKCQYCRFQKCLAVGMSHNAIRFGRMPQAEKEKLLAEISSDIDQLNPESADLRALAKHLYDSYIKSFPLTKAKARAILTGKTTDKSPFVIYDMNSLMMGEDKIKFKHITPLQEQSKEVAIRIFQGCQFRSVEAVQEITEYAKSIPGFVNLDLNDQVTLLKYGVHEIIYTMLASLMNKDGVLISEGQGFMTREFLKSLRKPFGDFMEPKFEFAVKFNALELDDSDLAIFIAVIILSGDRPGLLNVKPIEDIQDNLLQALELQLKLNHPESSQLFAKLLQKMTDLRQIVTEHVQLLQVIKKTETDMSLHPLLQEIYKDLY
Sequence of Oxysterols receptor LXR-beta (Homo sapiens) (P55055 whole entry, looked up, the tested form may be a part): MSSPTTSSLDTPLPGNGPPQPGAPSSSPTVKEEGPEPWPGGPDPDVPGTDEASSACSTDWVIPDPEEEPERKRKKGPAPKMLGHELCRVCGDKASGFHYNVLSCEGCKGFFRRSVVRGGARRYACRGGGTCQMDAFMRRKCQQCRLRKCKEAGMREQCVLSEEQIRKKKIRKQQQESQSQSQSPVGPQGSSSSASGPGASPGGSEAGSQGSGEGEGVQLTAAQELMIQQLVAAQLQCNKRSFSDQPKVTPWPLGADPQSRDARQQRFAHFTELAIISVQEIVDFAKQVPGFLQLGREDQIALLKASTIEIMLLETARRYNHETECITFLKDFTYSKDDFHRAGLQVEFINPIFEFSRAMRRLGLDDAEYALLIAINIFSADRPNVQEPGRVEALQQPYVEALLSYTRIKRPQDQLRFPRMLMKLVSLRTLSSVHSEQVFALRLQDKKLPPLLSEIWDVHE
Sequence of Steroid hormone receptor ERR1 (Homo sapiens) (P11474 whole entry, looked up, the tested form may be a part): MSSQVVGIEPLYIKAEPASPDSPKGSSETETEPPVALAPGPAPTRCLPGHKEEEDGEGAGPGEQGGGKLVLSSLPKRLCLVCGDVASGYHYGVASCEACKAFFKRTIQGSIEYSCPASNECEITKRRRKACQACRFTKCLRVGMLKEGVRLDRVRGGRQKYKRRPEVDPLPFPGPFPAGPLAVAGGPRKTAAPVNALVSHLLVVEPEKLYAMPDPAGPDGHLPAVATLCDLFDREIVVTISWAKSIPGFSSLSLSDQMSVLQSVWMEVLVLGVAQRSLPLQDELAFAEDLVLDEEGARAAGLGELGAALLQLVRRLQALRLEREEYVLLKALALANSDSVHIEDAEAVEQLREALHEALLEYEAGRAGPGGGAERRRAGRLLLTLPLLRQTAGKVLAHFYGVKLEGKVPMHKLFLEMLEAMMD

For the compound `CCOC(=O)c1ccccc1`, the compound was called inactive in [1], in experiment [2], in experiment [3], in experiment [4], in experiment [5] and in experiment [6]. Also, the compound was called inactive in experiment [7], in experiment [8], in experiment [9], in experiment [10], in experiment [11] and in experiment [12]. For the same compound, in experiment [13], the result was inactive.
Take `CC(C)C1OCCN1CCOC(=O)NCCCCCCNC(=O)OCCN1CCOC1C(C)C` (stereo not drawn): the result in experiment [14] was inactive.
On to `Oc1cccc2ccccc12`, for which the call in [15], in experiment [16], in experiment [6], in experiment [9], in [10] and in experiment [12] was inactive. Moreover, the compound was called inactive in experiment [13], in experiment [17] and in experiment [18]. Also, the figures for the AC50 in experiment [7], in experiment [8] and in [19] were 39.1 µM (active), 49.2 µM (active) and 0.0576 µM (active), respectively.
On to `CC/C=C\CCO`, for which the call in [15], in experiment [4], in [20], in experiment [6], in experiment [7] and in experiment [8] was inactive. The outcome in [9], in [10], in [13], in experiment [17] and in experiment [18] was inactive.
As for `Cc1c(C(N)=O)cc([N+](=O)[O-])cc1[N+](=O)[O-]`, the call in [14] was inactive.
For `OC(C(F)(F)F)(C(F)(F)F)C(O)(C(F)(F)F)C(F)(F)F`, in [19], the AC50 is 39.5 µM (active) and the result was inactive.
With `O=C(O)/C=C/C(=O)O`, the compound was classed as inactive in experiment [7], in experiment [8], in experiment [12] and in experiment [13].
Regarding `CC(C)CC(=O)CC(C)C`, the compound was classed as inactive in experiment [4], in [6], in [7], in experiment [8], in experiment [10] and in experiment [17]. Besides, the compound was called inactive in experiment [18].
Turning to `COc1ccccc1Oc1c(NS(=O)(=O)c2ccc(C(C)(C)C)cc2)nc(-c2ncccn2)nc1OCCO`, in experiment [14], the compound was called inactive.
For the compound `CCCCCCOC(=O)CCCCCCCC(=O)OCCCCCC`, the result in experiment [20] was inactive.
